Among the data in PubChem BioAssay (NCI) are growth values, retold here.

Each structure is given as a SMILES string. About 83,000 compounds went through this panel and 20% of them were active in at least one assay; those are over-represented in the sample as a whole.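 Testing used 96-well plates and a 48-hour single-concentration exposure. Example: -40 means 40% of the starting cells died.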 The source made the active and inactive calls.

The test system of this assay is OVCAR-3 ovarian. The assay can be described thus: NCI-60 one-dose screen, 48 h (100 = growth as untreated, 0 = no growth, -100 = all killed). The following applies: 10 µM unless noted. The procedure: Growth inhibition of the OVCAR-3 human tumor cell line is measured as a screen for anti-cancer activity. Cells are grown in 96 well plates and exposed to the test compound for 48 hours. Compounds are tested at a single concentration, which is 10^-5 M for most compounds. The reported endpoint is percent growth (GI% or GIPRCNT), where numbers from 0 - 100% represent growth inhibition, and numbers from -100% - 0 represent cell death. For example, a value of 40 represents 60% growth inhibition. A value of 0 means no net growth occurred over the course of the experiment. A value of -40 indicates 40% of cells at the beginning of the experiment died by the end of the experiment. A value of -100 means all cells are dead at the end of the experiment.
NCI-60 Human Tumor Cell Lines Screen was performed using the standard one-dose NCI protocol, which is described in more detail at https://dtp.cancer.gov/discovery_development/nci-60/default.htm.
Compounds with GIPRCNT values below 10 were considered active. Activity score was based on GIPRCNT using the following formula: […]
Score is 0 for GIPRCNT values of 100 or above, 50 for GIPRCNT values of 0, and 100 for GIPRCNT values of -100.
As to `O=C(/C=C/c1ccc(Cl)cc1)c1ccc(O)c(CN2CCN(c3cc4c(cc3F)c(=O)c(C(=O)O)cn4C3CC3)CC2)c1`, the growth was 73.9% (inactive). Turning to `C=C1CC2(OC1=O)C(=O)N(CCCCCCCCCCCCN1C(=O)C3(CC(=C)C(=O)O3)c3ccccc31)c1ccccc12` (stereo not given), the growth was 66.8% (inactive). On to `CS(=O)CCCCCN=C=S` (stereo not given), for which the growth is -20.4% (active).

With `NC(N)=Nc1ccc(S(=O)(=O)O)cc1`, the growth is 129% (inactive). As for `Nc1ccc2c(c1)C(=O)NC2=O`, the growth was 105% (inactive).

Take `C[C@H](CCC(=O)O)[C@H]1CC[C@H]2[C@@H]3CC[C@@H]4/C(=C\c5ccco5)C(=O)/C(=C\c5ccco5)C[C@]4(C)[C@H]3CC[C@]12C`: the growth was 24.6% (inactive).

Regarding `O=C(CN1CCOCC1)Nc1ccc(Cn2nnc3c2C(=O)c2nnn(Cc4ccc(NC(=O)CN5CCOCC5)cc4)c2C3=O)cc1`, the growth is -19% (active). Regarding `Oc1ccc(Nc2nccc(-c3ccc4ccccc4c3)n2)cc1`, the growth is 34.3% (inactive). To `CCCCCn1cnc2c(=S)nc[nH]c21` belongs 124% (inactive); to `Cc1nn(-c2nc3ccccc3[nH]2)c2c1C(c1ccc3c(c1)OCO3)CC(=O)N2` (stereo not given), -24.3% (active). To `CCOC(=O)CC(C)=N` belongs 112% (inactive). For `CCN(CC)CCCC(C)Nc1ccnc2c(OC)cccc12` (stereo not given), the growth was 146% (inactive). To `S=c1[nH]nc(CSc2ncnc3c2c(-c2ccccc2)cn3-c2ccc(Cl)cc2)o1` belongs 101% (inactive).

As to `COc1c(C2CC(=O)Nc3c2cnn3Cc2ccco2)cc2c(c1OC)OCO2` (stereo not given), the growth is -35.9% (active). In the case of `CCn1cc2c(cc1=O)-c1nc3ccccc3c3ccnc(c13)C2=O` it was 73.8% (inactive); in that of `CC(C)(C)c1nn(-c2ccccc2)c2c1CC1(CN2Cc2ccc3c(c2)OCO3)C(=O)c2ccccc2C1=O`, 123% (inactive).

As for `O=C1Nc2ccccc2C12CC(c1ccccc1)=NN2` (stereo not given), the growth is 39.6% (inactive). For the molecule `CN1CCCCC1CCN1c2ccccc2Sc2ccc(Cl)cc21` (stereo not given), the growth was 81.6% (inactive). In the case of `O=C(NCc1cccc(C(F)(F)F)c1)[C@H](CCC(=O)N1CCN(C2CCCCC2)CC1)N1C(=O)[C@@H](N2C(=O)OC[C@@H]2c2ccccc2)[C@H]1/C(Cl)=C/c1ccccc1` it was 47.6% (inactive). Regarding `COC(=O)C12C3C(=O)N(c4ccc(OC)cc4)C(=O)C3C(c3cn(-c4ccccc4)nc3C)N1[C@H](c1cn(-c3ccccc3)nc1C)[C@@H]1C(=O)N(c3ccc(OC)cc3)C(=O)[C@@H]12` (stereo not given in full), the growth was 104% (inactive). To `CCCCCCCCCC(=O)Oc1ccc(/C(=C(/C)Cc2cccc(OC)c2)c2ccc(OCCN(C)C)cc2)cc1` belongs 109% (inactive); to `COc1ccc(/C=N\NC(=O)CN2CCN(c3cc4c(cc3F)c(=O)c(C(=O)N/N=C/c3ccc(OC)cc3)cn4C3CC3)CC2)cc1`, 85.2% (inactive). Regarding `Cc1cc(N/N=C/c2nc(-c3ccc(Cl)cc3)oc2C)c2cc(Br)ccc2n1`, the growth is -21.2% (active). In the case of `O=S(=O)(Nc1ccc(F)c(Cl)c1)c1ccc(-c2cnc(C3CC3)o2)cc1` it was -8.13% (active); in that of `C=C1C(=O)O[C@H]2[C@H]1CC/C(Cn1cc(Cn3ccc4cc(Cl)ccc43)nn1)=C\CC[C@@]1(C)O[C@@H]21`, -91.2% (active); in that of `CN(CC(=O)N(Cc1ccc(C2CCCCC2)cc1)c1ccc(C(=O)NO)cc1)S(=O)(=O)c1c(F)c(F)c(F)c(F)c1F`, 81.7% (inactive). To `CCCCN(CCCC)CCC(C)(O)c1cc2ccccc2c2ccccc12` (stereo not given) belongs 69% (inactive); to `CC/C=C\C[C@H](F)C/C=C1/C(=O)C=C[C@@H]1C/C=C\CCCC(=O)O`, 26.9% (inactive); to `CC(C)(C)n1cc(-c2ccnc(NCCCNS(=O)(=O)c3cccc4ccccc34)c2)c(-c2cccc(O)c2)n1`, 43.6% (inactive). To `c1ccc(CSc2ncnc3nc[nH]c23)nc1` belongs 104% (inactive); to `CCN(CC)c1ccc(CNc2cc(C)nc3ccc(OC)cc23)cc1`, 51.6% (inactive). Regarding `O=C(CO[N+](=O)[O-])Nc1ccc(C(=O)/C=C/c2ccc(Cl)cc2)cc1`, the growth is 0.332% (active). In the case of `CC1=C(NCCN2CCCC2)C(=O)c2c(OCc3ccc(F)c(Cl)c3)cccc2C1=O` it was 84% (inactive). In the case of `COC1/C=C\OC2(C)Oc3c(C)c(O)c4c(O)c(c(CN(C)CCO)c(O)c4c3C2=O)NC(=O)/C(C)=C\C=C/C(C)C(O)C(C)C(O)C(C)C(OC(C)=O)C1C` (stereo not given), the growth is 111% (inactive). To `C=C1C(=O)O[C@H]2[C@H]1CC/C(Cn1cc(Cn3ccc4ccccc43)nn1)=C\CC[C@@]1(C)O[C@@H]21` belongs -59.7% (active). To `CS(=O)(CCCCN=C=S)=NC(=O)c1c(F)c(F)c(F)c(F)c1F` (stereo not given) belongs 102% (inactive); to `COc1ccc(-c2cc(-c3cccnc3)nc3sc4c(=O)n(-c5ccc(C)cc5)nnc4c23)cc1OC`, 107% (inactive). In the case of `COc1ccc(/C=C2\N=C3SC=C(N)N3C2=O)cc1` it was 24.2% (inactive); in that of `COc1ccc(-c2nn(-c3ccccc3)cc2/C=C2\SC(=O)NC2=O)cc1`, 110% (inactive). In the case of `O=[N+]([O-])c1cccc(-c2nc3sccn3c2-c2ccnc(NCCCNS(=O)(=O)c3ccc(F)cc3)n2)c1`, the growth is 4.12% (active).
